For 40 sequences, sensor-assay potency score (higher = more potent) results are on record in the OligoGym collection.
Note: reference of the scale not given here.

One assay concerns the target FXN. Nature of the assay: pooled miR-30 sensor sort-seq; sequence = guide strand. The following applies: shRNA.
The sequence TCTGCTAAAGAGTCCAGCGTTT had a sensor-assay potency score (higher = more potent) of -0.618.

Sequence TTGGTTTTTAAGGCTTTAGTGA had a sensor-assay potency score (higher = more potent) of -0.944.

Take TTTTGACATTCCAAATCTGGTT: the sensor-assay potency score (higher = more potent) is -0.929.

For TTTCATAGGTGGTCTCATCTAG, the sensor-assay potency score (higher = more potent) was -0.00192.

As to TTTAGTGAGCTCTGCGGCCAGC, the sensor-assay potency score (higher = more potent) was -1.33.

Consider TTGTTGATCACATAGGTTCCTA, for which the sensor-assay potency score (higher = more potent) turned out to be 0.0276.

AAAGGAGACATCATAGTCCTCA showed a sensor-assay potency score (higher = more potent) of 0.0111.

ATTCATCAAATAGACACTCTGC showed a sensor-assay potency score (higher = more potent) of 0.393.

On to TTTTTGACATTCCAAATCTGGT, for which the sensor-assay potency score (higher = more potent) is -1.15.

The target of the next assay is FXR1. The assay is described as above. The following applies: shRNA.
As to TTATTTTCAAAAACAACTGTAA, the sensor-assay potency score (higher = more potent) was -0.406.

TATTAATCTTTTCTTCTCCTGG displayed a sensor-assay potency score (higher = more potent) of -0.0994.

TATACCTCTACTTCATCTCCTT showed a sensor-assay potency score (higher = more potent) of 0.473.

The sequence TAAGCATCAACTTCGTACGAAT registered a sensor-assay potency score (higher = more potent) of -0.962.

For the sequence TTGAGCACAGAACTGATGGAGG, the sensor-assay potency score (higher = more potent) is -0.647.

Turning to TTCATTTCTGGACATAAGCATC, the sensor-assay potency score (higher = more potent) is -1.34.

TGTCTCGATCATCTTCTCCTGC showed a sensor-assay potency score (higher = more potent) of 0.196.

In the case of TTTCTTGAATAACTTTGCCATT, the sensor-assay potency score (higher = more potent) is -1.55.

TATTTTATAACACAGTAGGTGT: the sensor-assay potency score (higher = more potent) is -0.648.

As for TTCAATCACATCTTTTGCCATT, the sensor-assay potency score (higher = more potent) is -1.45.

Regarding TTGCTCTTGAATATACCTCTAC, the sensor-assay potency score (higher = more potent) was -0.669.

Another assay concerns the target FYTTD1. The assay is described as above. The following applies: shRNA.
Sequence TTTAATTTATTTCCACTCCTGG yielded a sensor-assay potency score (higher = more potent) of -0.341.

TACTACATCGTCTAGCAGTTGT: the sensor-assay potency score (higher = more potent) amounted to 0.276.

As for TTATTTTTTCTGCTTAGCTGGC, the sensor-assay potency score (higher = more potent) is -0.29.

For the sequence TTCTCTTTGCTACTACATCGTC, the sensor-assay potency score (higher = more potent) was -0.513.

As to TGCTACTACATCGTCTAGCAGT, the sensor-assay potency score (higher = more potent) was -0.935.

Sequence TATTCTTGTCACTTAGAGGTGG registered a sensor-assay potency score (higher = more potent) of 0.0654.

The sequence TTGTATGTGAGAGTGGCTCTTT showed a sensor-assay potency score (higher = more potent) of -0.0403.

For the sequence TTCTGTATTCAACTGGGCCTGC, the sensor-assay potency score (higher = more potent) was -0.211.

In turn, TAGCTGGCTAGGTCTCTTGAGA registered a sensor-assay potency score (higher = more potent) of -1.72.

Turning to TTAAAAATGAAGGTACAGCAGT, the sensor-assay potency score (higher = more potent) was -0.441.

TAGGTCTCTTGAGAACTGCTAC registered a sensor-assay potency score (higher = more potent) of -0.309.

Regarding TAGTCTTGGAAAATTCTGCTTC, the sensor-assay potency score (higher = more potent) amounted to 0.266.

The target of the next assay is FZD1. Described as above. The conditions noted are these: shRNA.
The sequence TAGAACTTCCTCCAGGAGTTGA showed a sensor-assay potency score (higher = more potent) of -0.794.

The sequence TTCACTAGAGGGTAGAACTGGT returned a sensor-assay potency score (higher = more potent) of 0.461.

In turn, TTGCTGGTCCAGAACTCTGGAA had a sensor-assay potency score (higher = more potent) of -1.24.

TACAGCACGCTGAAGACGCCAA came in with a sensor-assay potency score (higher = more potent) of -0.38.

In the case of TTTCACTAGAGGGTAGAACTGG, the sensor-assay potency score (higher = more potent) is -0.532.

TTGCTGTTGGTGAGCCTCGTGT came in with a sensor-assay potency score (higher = more potent) of -1.11.

In the case of TTTGCTGTTGGTGAGCCTCGTG, the sensor-assay potency score (higher = more potent) was -0.218.

TGTCATTACACACCACTCGGTC: the sensor-assay potency score (higher = more potent) is -0.427.
